Pf Dd2 growth: Plasmodium falciparum Dd2 growth inhibition | P. falciparum Dd2 growth, SYBR Green, 72 h | Potency, µM (series often up to 28.9 µM), most hits filed as inhibitors | 120,000 compounds, 4.3% hits; active means well fitted inhibition curve with a large enough effect; further: nearly all actives have a fitted effect of over 65% in size
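Infected erythrocytes (Dd2, 0.3% parasitemia, 2.5% hematocrit final) are added to compound in RPMI-1640/Albumax II medium, grown 72 h at 37C in low oxygen, then lysed with saponin/Triton-X containing SYBR Green and read by fluorescence.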
Each line names hits and unclear results; the compound was inactive in the other large screens. The full list was thinned out, with hits kept by preference.

CCN(CC)c1cc(CCC(=O)N2CCC(COC)CC2)ccn1	none
Cc1ccc(CN2CCCCCCN(C)C(=O)[C@@H]3CCC[C@@H]32)s1	Pf Dd2 growth 6.31µM
O=C([C@@H]1Cc2nc[nH]c2CN1Cc1ccc(Cl)cc1)N1CCOCC1	none
CS(=O)(=O)NC1CCN(c2cc(C3CC(N)C3)nc(N)n2)CC1 (stereo not given)	none
O=[S+]1([O-])NCC2(CCN(Cc3c(F)cccc3F)C2)Oc2ccncc21 (stereo not given)	none
CCCCCC(=O)N1CCC(O)(c2csc(CN3CCN(C)CC3)n2)CC1	none
COC(=O)c1sc(-c2ccccc2)cc1NC(=O)c1cccc(F)c1	none
CCc1ccccc1NC(=O)N1CCc2cc(OC)c(OC)cc2C1CC(=O)OC (stereo not given)	none
Cc1ccc(Cn2c(C3CCN(C(=O)c4ccccc4Cl)CC3)n[nH]c2=O)cc1	none
Cc1nc2c(c(=O)[nH]1)CCN(C(=O)C1(C)CCc3c(C)c(O)c(C)c(C)c3O1)C2 (stereo not given)	none
Cn1cc(C2c3nccn3CCCN2C(=O)c2ncccc2F)cn1 (stereo not given)	none
O=C(Nc1ccc2ncnc(N3CCCCC3)c2c1)c1ccccc1	none
CNC(=O)[C@@H]1CN(C(=O)c2occc2C)C[C@H]1COC	none
CC(C)NC(=O)N1CCCC(c2nnc3n2CCNC3)C1 (stereo not given)	none
Cc1cccc(N2CCN(C(=O)CCc3c(C)nc4c(c3C)c(=O)n(C)c(=O)n4C)CC2)c1C	none
Cc1ccc(Cl)cc1NC(=O)c1sc2nc(C)c(C)c(C)c2c1N	none
O=C1CC(c2ccccc2)N(C(=O)CNC(=O)c2ccncc2)CCCCCCN1 (stereo not given)	none
Cc1ccc(N2CCC(N[C@@H]3CC[C@@H](N)C3)CC2)cc1Cl	Pf Dd2 growth 12.6µM
CC(C)C(=O)N1Cc2ccccc2CC2(CCCN(CC3CCCCC3)C2)C1 (stereo not given)	Pf Dd2 growth 0.251µM
COc1cccc(C(=O)N2CCC3(CC2)NC(=O)N(c2ccccc2)N3)c1	none
Cc1noc(-c2cccn3c(CNC(=O)c4cccc(F)c4)nnc23)n1	none
COc1ccc(CN(C)Cc2ccc(-c3ccccc3)cc2)cc1	none
COc1ccc(OCC(=O)N2CCN(CCc3ccncc3)CC2)cc1	none
CC1CCCCN1C(=O)Cn1ncc2c3ccccc3n(Cc3ccccc3F)c2c1=O (stereo not given)	Pf Dd2 growth 12.6µM
CC(=O)c1ccc(NC(=O)c2nc3ccccc3nc2N2CCCCC2)cc1	none
CCOC(=O)c1cc(-c2ccccc2)n(CC(=O)NCc2ccc(C)cc2)c1C	none
CN1CC2(CCN(Cc3cccn3C)CC2)CC1C(=O)N1CCOCC1 (stereo not given)	none
O=C(c1cc(CN2CCOCC2)on1)N1CCC(c2nc(C3CCOCC3)no2)C1 (stereo not given)	none
COc1ccc(Cc2nc3ccc(C(=O)NCCN4CCOCC4)cc3o2)cc1	none
CCOC(=O)N1CCC(N2CCCC(CCC(=O)Nc3ccc(OC)c(Cl)c3)C2)CC1 (stereo not given)	none
CN1CC(=O)N(C2CCCNCC2)Cc2c(NCCc3ccccc3F)ncnc21 (stereo not given)	none
CC(C)(C)c1ccc(-c2nc(SCCCOc3ccccc3)n3[nH]c(=O)cc3n2)cc1	Pf Dd2 growth 10µM
O=C1NCCCN1C1CCN(Cc2ccccc2C(F)(F)F)CC1	none
O=C(NCC1CCCCC1)C1(CCO)CCN(c2ncccn2)C1 (stereo not given)	none
Cc1nc(N2CCCCC2)n(CC(=O)Nc2cccc(F)c2)c(=O)c1C	Pf Dd2 growth 3.98µM
COCCNc1ncccc1-c1noc([C@@H]2CCCN2C2CCN(C(C)=O)CC2)n1	none
Cc1ccc(CNC(=O)c2ccc3c(c2)CN(Cc2ccc(N(C)C)cc2)CCO3)cc1	none
CC(C)N1C(=O)C2(CCCCC2)C1C(=O)NCCCN1CCN(c2ccccc2)CC1 (stereo not given)	none
CNC(=O)NC[C@H]1CCN(Cc2scnc2C)C[C@H]1N(C)C	none
CCN1Cc2nc(OC)c(CNC(=O)[C@H](O)C3CCCCC3)cc2C1=O	none
CC1=C[C@@H](CNC(=O)C2CCCCC2)[C@H](C(C)C)C[C@H]1Cc1nc2ccccc2n1C	Pf Dd2 growth 10µM
COc1cccc(NC(=O)c2sc3nc(C)c(C(=O)Nc4ccc(C)cc4C)c(-c4ccco4)c3c2N)c1	Pf Dd2 growth 3.16µM
CCOC(=O)c1ccc(OCC2c3cc(OC)c(OC)cc3CCN2C(=O)Cc2ccc(OC)c(OC)c2)cc1 (stereo not given)	Pf Dd2 growth 8.91µM
C/C=C/CC(=O)N1CCC(Oc2ccccc2OC)(C(=O)O)CC1	none
COc1ccccc1N1CCN(Cc2ccc(=O)n(C)c2)CC1	none
CCCn1cc(C2CCN(S(=O)(=O)c3c(C)c(C)cc(C)c3C)CC2)c2ccccc21	Pf Dd2 growth 10µM
C#CCNC(=O)C1CCc2nnc(C3CCN(C(=O)c4ccccc4)CC3)n21 (stereo not given)	none
CC(C)Oc1cccc2c1c(NC(=O)c1ccn(C)n1)nn2Cc1ccccc1	Pf Dd2 growth 8.91µM
COc1cccc(CN2CCCCCNC(=O)[C@@H]3CCC[C@@H]32)c1OC	none
COCCOC1CCN(C(=O)c2cc(C)n(CCOC)c2C)CC1	none
CCOC(=O)c1cc(-c2ccc(C)cc2)n(CC(=O)Nc2cccc(C(C)=O)c2)c1C	none
CSc1ccc(CCNC(=O)c2ccc3c(Cl)c4c(nc3c2)CCCC4)cc1	none
O=C1CCN(Cc2cccnc2)CCCC(C(=O)NC2CCCC2)CCN1 (stereo not given)	none
Cc1ccc(CNC(=O)N2CCCCCCN(C)C(=O)[C@@H]3CCC[C@@H]32)cc1	none
Cn1ccn2ncc(C(=O)NC3CC(c4nnc(CO)n4C4CC4)C3)c12 (stereo not given)	none
COc1ccc(Cn2c(C(=O)O)c(CNCCc3ccco3)c3ccc(C)cc32)cc1	none
N#C/C(=C\c1ccc(-c2cccc(Cl)c2)o1)C(=O)Nc1cccc(C(F)(F)F)c1	none
CCn1ncc(CN2CCCCCCN(C)C(=O)[C@@H]3CCC[C@@H]32)c1C	none
O=C(c1ccc(C2CCCNC2)cc1)N1CCCN(c2ncccn2)CC1 (stereo not given)	none
CCOC(=O)N1CCc2c(sc3c2c(=O)n(Cc2ccccc2)c(=O)n3Cc2cccc(Cl)c2)C1	Pf Dd2 growth 11.2µM
O=C(O)C1CN(C(=O)c2ccco2)CCN(C2CCOCC2)C1 (stereo not given)	none
CCNC(=O)CCc1c(C)nn(-c2ccc(F)cc2)c1Oc1ccccc1	none
Cn1c(C(=O)NCCc2ccccn2)nc2nc(-c3ccccc3)c(Cl)cc21	none
COc1ccc(Nc2cnc3ccc(-c4ccc(OC)c(OC)c4)nn23)cc1	Pf Dd2 growth 1.1µM
COC[C@H]1C[C@@H](NCc2cccc(Cl)c2)[C@H](O)[C@@H]1O	none
Cc1ccc(C(=O)N2CCC(Cc3nc(-c4ccccc4)no3)CC2)s1	none
Cc1c(F)cccc1NC(=O)C1CCN(C(=O)c2ncn3c2COC(c2ccc(F)cc2)C3)CC1 (stereo not given)	none
COc1ccccc1-c1ccc2ncc(Nc3ccc(CCO)cc3)n2n1	none
CO[C@H]1C(=O)N(C2CCN(C(=O)c3cccc4[nH]ccc34)CC2)[C@H]1c1ccncc1	none
COC[C@@H]1CN(C(=O)c2cc(C3CC3)[nH]n2)C[C@H]1c1ccccn1	none
Cc1c(-c2ccc(Cl)cc2)c(=O)oc2c(CN3CCN(C)CC3)c(O)ccc12	Pf Dd2 growth 10µM
O=C(Cc1ccc(Cl)cc1)N[C@H]1[C@H](O)[C@H](O)C[C@@H]1c1cccnc1	none
CS(=O)(=O)N1CCCNCCNC(=O)CC1c1ccccc1 (stereo not given)	none
